Test results from ChEMBL document CHEMBL1201862, “PubChem BioAssay data set” (2004).
The whole screen tested about 54,000 sequences, of which about 3,300 (6.1%) were called active. No stated cut-off is given here; in the data, active = GI50 up to about 1.1 µM and inactive = higher. The list is a sample of the results. Entries with a potency or affinity are not part of this list.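 Dose response: 5 concentrations. Exposure: 48 h. Format: 96-well plates. Endpoint: linear interpolation; highest concentration if not reached. GI50 = concentration required for 50% inhibition of growth.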

These substances were tested on Malme-3M (assay: NCI tumour cell line growth inhibition, 48 h).
“[Bis(aminomethyl)pentamethylenesilane]tetrachloropaltinum(IV), CHEMBL2146204” showed a GI50 of 1220 nM. In the case of “[Bis(aminomethyl)tetramethylenesilane]dichloropaltinum(II), CHEMBL2146205”, the GI50 is reported as 8590 nM. For “[Bis(aminomethyl)dimethylsilane]tetrachloroplatinum(IV), CHEMBL2146190”, the GI50 was 2770 nM. “[Bis(aminomethyl)tetramethylenesilane]tetrachloropaltinum(IV), CHEMBL2146189” gave a GI50 of 1620 nM. “cis-Bis[[(trimethylsilyl)methyl]amino]tetrachloroplatinum(IV), CHEMBL2146191” gave a GI50 of 2250 nM. For “mu-(1,7-nanodiamine-N,N')bis-(cis-aminedichloroplatimum (II)), CHEMBL2146215”, the GI50 was 2410 nM. In the case of “[Bis(aminomethyl)diethylsilane]tetrachloroplatinum(IV), CHEMBL2146203”, the GI50 is reported as 1220 nM. Work on CISPLATIN, CHEMBL11359 yielded a GI50 of 1600 nM. Work on “[Bis(aminomethyl)ethylmethylsilane]tetrachloroplatinum(IV), CHEMBL2146192” yielded a GI50 of 2080 nM. Work on “[Bis(aminomethyl)pentamethylenesilane]dichloropaltinum(II), CHEMBL2146202” yielded a GI50 of 1540 nM. With “[Bis(aminomethyl)dimethylsilane]dichloroplatinum (II), CHEMBL2146201” the GI50 was 17700 nM.
